Shown are actives, neighbours in structure and some others; about 2.9% of the full set was active somewhere.
Glyco luc inh: blocks N-linked glycosylation in D54 reporter cells; D54 ERlucT glycosylation luciferase reporter, 24 h; percent of 100 nM tunicamycin response; reporter increase, % at 12.5 µM; actives 0.23% (n = 360,000); AID 588692;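 active = mean luciferase reporter signal, scaled so untreated is 0 and the glycosylation-blocking control 100, at or above a set limit in every replicate; inconclusive = mean reaches the limit but not every replicate does; inactive = mean below the limit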;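 also: luciferase carries N-glycosylation sites so blocking glycosylation raises the light; 0% = median of neutral control wells and 100% = median of 100 nM tunicamycin wells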
MITF TRPM1 inh: inhibitors of MITF-driven TRPM1 promoter in melanoma cells; inhibition, % at 12.5 µM; SK-MEL-5 TRPM1 promoter luciferase, 24 h; AID 488899; actives 0.83% (n = 330,000);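 active = mean inhibition across replicates of 60% or more, whatever share of single replicates reaches that level; inconclusive = some that reach 60%, reason not given; inactive = mean inhibition across replicates below 60%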
Wnt act: activators of Wnt/beta-catenin signaling. activation, % at 9.35 µM. actives 1.2% (n = 300,000). Wnt/beta-catenin reporter cell assay, activator, plate reader; in the data active = activation above about 30%, passing the limit was not always enough; inconclusive = no clear call, values can overlap the other calls;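 also: 0% = neutral control wells and 100% = positive control wells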
MITF TRPM1 HTS: activators of MITF-driven TRPM1 promoter activity in SK-MEL-5 cells; SK-MEL-5 TRPM1-promoter luciferase, 24 h; % of positive control, neutral wells = 0; activation, % at 12.5 µM; actives 0.75% (n = 300,000);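 active = mean activation of at least 80% with every replicate also reaching 80%; inconclusive = mean reaches 80% but some replicate falls short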;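 also: 0% = neutral control wells and 100% = parthenolide positive control wells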
NSD2 HMT inh: blocks human histone methyltransferase NSD2. NSD2 peptide methylation, AlphaScreen, 120 min. inhibition, % at 12.5 µM. actives 0.54% (n = 310,000). AID 743445; in the data active = inhibition above about 50%
PfHsp90 set2: growth inhibition of yeast expressing Plasmodium Hsp90; S. cerevisiae expressing PfHsp90, BacTiter-Glo ATP, 48 h; yeast lacking PDR1 and PDR3 efflux regulators; inhibition, % at 9.4 µM; actives 0.32% (n = 310,000); AID 504621;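 active = every replicate shows inhibition above about 80%, whatever the replicate mean, limit read from the data; inconclusive = mean inhibition reaches the set limit but some replicate falls short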;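 also: 0% = DMSO neutral controls and 100% = 20 µM radicicol positive controls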
Active calls of the source: *; u = inconclusive; x = no result shown.

SMILES	Glyco luc inh	MITF TRPM1 inh	Wnt act	MITF TRPM1 HTS	NSD2 HMT inh	PfHsp90 set2
O=C(NCc1ccccc1)[C@@H]1CCCN1C(=O)[C@H]1CCCN1C(=O)c1ccc(Cl)cc1	x	x	-0.4	x	x	x
CCCN(CCC)Cc1c(C(=O)N/N=C/C(C)=C\c2ccco2)nnn1-c1nonc1N	3.3	68.6*	-2.7	-65.8	x	-11.1
COc1ccc(NC(=O)c2ccc(-n3cnnn3)cc2)c([N+](=O)[O-])c1	2.0	2.9	-3.4	-1.7	-12.4	-17.4
S=c1[nH]nc(-c2cc(-c3ccccc3)n[nH]2)n1N=Cc1cccc(Oc2ccccc2)c1	x	x	x	x	1.8	x
CN1CCN(c2ccc(NC(=O)c3ccc([N+](=O)[O-])o3)cc2Cl)CC1	-5.3	78.7*	-15.8	-79.4	7.1	-23.4
COC(=O)c1c(-c2ccc(OC)cc2)c2c(c3c4cc(F)ccc4n(S(=O)(=O)c4ccc(C)cc4)c13)C(=O)N(C)C2	x	x	-4.7	x	x	x
CC(C)(C)Nc1nc(Cl)nc(Nc2ccccc2)n1	-4.5	-79.5	9.3	x	0.4	-36.4
CCOc1ccc(-n2c(SCC(=O)Nc3ccc(S(=O)(=O)Nc4nccs4)cc3)nnc2-c2ccccc2)cc1	x	x	x	x	32.3	x
COc1ccc2c(c1OC)C(=O)OC2Nc1nc(-c2cc3cc(Br)ccc3oc2=O)cs1 (stereo unspecified)	4.0	-138.7	50.9*	144.3*	x	1.2
CN(C)/C=C(\C#N)C(=O)Nc1ccc(F)c(Cl)c1	-2.1	-52.6	36.5*	x	-1.9	-7.7
Fc1cccc(Cc2c(-c3ccc(Cl)cc3)nc3c(Cl)cc(C(F)(F)F)cn23)c1	1.3	x	-1.0	x	x	x
Cc1ccc(OCCOc2ccc(Br)cc2)c([N+](=O)[O-])n1	3.0	-114.8	13.0	123.3*	-0.3	18.1
NC(=O)c1oc2ccccc2c1NC(=O)c1ccc([N+](=O)[O-])o1	1.0	82.6*	-3.2	-82.6	-3.3	-12.7
COc1ccccc1OCc1ccc(C(=O)NCc2cccnc2)o1	-1.3	-4.5	-5.2	6.7	-45.4	7.5
CCN1CCN(Cc2ccc(NC(=O)c3ccc(C)c(NC(=O)c4nccnc4N)c3)cc2C(F)(F)F)CC1	-12.2	5.0	-13.0	-4.7	x	13.9
O=C(CCc1nc2ccccc2c(=O)[nH]1)OCCOc1ccc(Cl)cc1	-0.4	9.5	-1.3	-8.7	-1.2	15.2
CCOC(=O)C1=C(Nc2ccc(OC)cc2)OCC1=O	-0.3	4.3	36.3*	x	-10.0	8.3
Cc1ccc(-n2c(SC/C=C/c3ccccc3)nnc2-c2cccs2)cc1	x	x	x	x	-0.3	x
Cc1c(NC(=O)C2CCCN(S(=O)(=O)c3ccc(C(C)(C)C)cc3)C2)c(=O)n(-c2ccccc2)n1C (stereo unspecified)	x	x	x	x	1.2	x
O=C(CNS(=O)(=O)c1ccc(F)cc1)N1CCN(c2ccccn2)CC1	x	x	x	x	-1.1	x
Cc1ccc(S(=O)(=O)O/N=C2\CCCc3ccccc32)cc1	3.1	10.0	x	-12.1	x	-10.0
Cc1ccc(-c2cn(-c3ccccc3)c(=S)[nH]2)cc1C	-7.5	-121.7	37.6*	123.2*	17.2	-4.4
CC[C@@]1(C(=O)OC)N[C@H](CN(C)C(=O)C2CCCCC2)[C@@H]2C(=O)N(Cc3ccccc3)C(=O)[C@@H]21	-3.1	-6.6	-1.6	5.2	x	-1.5
O=S(=O)(Nc1cccc(-c2nc3cccnc3s2)c1)c1ccc2c(c1)OCCO2	2.7	x	0.2	x	x	-23.4
CC1(C)CC(=O)C(C2C3=C(CC(C)(C)CC3=O)Oc3ccccc32)C(=O)C1 (stereo unspecified)	-1.8	1.1	-1.9	x	-0.1	3.4
SMILES	Glyco luc inh	MITF TRPM1 inh	Wnt act	MITF TRPM1 HTS	NSD2 HMT inh	PfHsp90 set2
Cc1ccc(OCC(=O)Nc2ccc(C)c(F)c2)c([N+](=O)[O-])n1	2.1	-104.2	-2.7	114.1*	1.3	x
CCOc1ccc2nc(SCC(=O)c3cccs3)sc2c1	-2.1	-80.9	49.7*	x	-0.3	x
COc1cccc(NC(=O)/C=C/c2ccccc2[N+](=O)[O-])c1	-2.7	-52.1	14.2	56.5	-2.2	-0.8
Clc1nc(Nc2ccccc2)nc(Nc2ccccc2)n1	2.6	-18.3	49.4*	21.1	-0.4	-9.2
CCCn1nnc(NC(=S)NC(=O)c2ccc(-c3ccc(Br)cc3)o2)n1	-0.7	-2.6	-0.1	x	1.0	-36.5
Cc1cc(=O)oc2cc(NS(=O)(=O)c3ccccc3)ccc12	0.4	-9.6	52.5*	x	0.0	14.4
CN(C)CC1CCC/C(=C/c2ccc(Cl)cc2)C1=O (stereo unspecified)	0.4	81.1*	2.9	x	0.1	-26.4
Cn1c(N)c(S(=O)(=O)N2CCCC2)c(=O)n(C)c1=O	2.6	1.9	30.3*	0.7	-0.6	4.6
CC(C)S(=O)(=O)N1CCCC(c2cc(C(=O)Nc3ccc(F)c(Cl)c3)no2)C1 (stereo unspecified)	-2.7	x	31.6*	x	-1.5	x
CCOC(=O)COn1c(-c2cccc(Cl)c2)nc2ccc([N+](=O)[O-])cc21	0.2	-83.2	x	86.8*	3.1	x
CCOc1ccc(S(=O)(=O)N2CCN(C(=O)C3CC3C)CC2)cc1 (stereo unspecified)	1.9	1.1	1.6	-2.4	-1.7	15.8
Cc1ccc(S(=O)(=O)Nc2ccc(C(=O)N3CCOCC3)cc2)cc1	0.0	-13.7	0.9	10.4	5.8	21.8
Cc1ccccc1C(=O)N1CCN(c2ccc(NC(=O)c3ccc([N+](=O)[O-])o3)cc2)CC1	-12.3	80.5*	-3.7	-81.3	-0.8	10.6
CSc1ccc(/C=N/n2c(C)cc(C)cc2=O)cc1	0.4	-77.7	-4.6	86.5*	-2.8	x
c1ccc(-c2noc(-c3ccc4ccccc4c3)n2)nc1	-23.9	79.0*	x	x	-3.6	29.7
FC(F)c1nc2ccccc2[nH]1	0.7	3.4	0.1	-1.7	-1.5	-21.7
CCN1C(=O)[C@H]2[C@@H](c3ccc(C)cc3)N3C(=O)N(c4cccc(Br)c4)C(=O)[C@@]3(CC(C)C)[C@H]2C1=O	-0.9	2.5	-0.8	0.4	x	-4.5
Cc1cccc(C)c1Nc1c(-c2ccccn2)nc2ccccn12	-1.7	41.1	0.4	-40.6	23.9	-0.1
COc1ccccc1CNCC(O)Cn1c2ccccc2c2ccccc21 (stereo unspecified)	-2.5	83.6*	26.2	-81.6	x	18.1
O=C1NC[C@H](CCCCN2CCN(CC3CCCCC3)C(=O)C2=O)N(CCC2CCCCC2)C1=O	x	x	5.7	x	x	x
CCOC(=O)/C(=C/c1ccc(N2CCC(c3ccccc3)=N2)cc1)C(C)=O	-22.5	-44.3	x	47.4	x	106.3*
Cc1ccc2nc(NNC(=O)c3ccc(S(=O)(=O)N4CCc5ccccc5C4)cc3)sc2c1	-13.2	77.8*	2.5	-76.7	x	10.5
O=C(Nc1ccc(F)cc1)Nc1cc(OCC(F)(F)F)cc(OCC(F)(F)F)c1	-7.3	81.1*	x	-80.6	-2.9	20.4

Screening data deposited in PubChem BioAssay by Broad Institute.
